Six1-Eya2 inh – qHTS Assay for Inhibitors of the Six1/Eya2 Interaction | Homeobox protein SIX1 (Homo sapiens) + Protein phosphatase EYA2 (Homo sapiens), … | AlphaScreen GST-Six1/His-Eya2 binding, biochemical; hits give low values | activity change, % (no concentration beside the values) | 0.56% of 360,000 active; in the data active = activity change below about -65%; inconclusive = mostly about -30% to -63%
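Compounds are tested against tagged Six1 and Eya2 proteins bridged by glutathione donor and nickel acceptor beads; after a one-hour incubation at 37 °C without light, AlphaScreen emission is recorded.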
DT40 TDP1 no CPT – qHTS for Inhibitors of human tyrosyl-DNA phosphodiesterase 1 (TDP1): qHTS in cells in absence of CPT | DT40 Tdp1-/- hTDP1 cells, no CPT, ATP luminescence, 48 h | AID 686978, 2013 | 15% of 420,000 active | Potency, µM (top dose mostly 46.2 µM), actives largely listed as inhibitors; also: nearly all actives have a fitted effect of over 55% in size
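Growth of hTDP1-complemented DT40 Tdp1-knockout cells is measured by ATP luminescence after at least 48 hr compound exposure at 37 °C, with DMSO substituting for the 20 nM CPT used in the parallel screen.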
TDP1 cell CPT – qHTS for Inhibitors of human tyrosyl-DNA phosphodiesterase 1 (TDP1): qHTS in cells in presence of CPT; 12% of 420,000 active; Potency, µM (doses to about 46.2 µM), hits mostly inhibitors; chicken DT40 Tdp1-/-;hTDP1 cells + 20 nM CPT, ATP luminescence, 48 h; AID 686979, 2013; also: nearly all actives have a fitted effect of over 55% in size
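Chicken DT40 Tdp1-/- cells complemented with human TDP1, 400 cells/well, exposed to compounds plus 20 nM camptothecin for at least 48 h at 37 C; viability read as ATP content by CellTiter-Glo luminescence.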
IL-1B inflam inh – qHTS for Inhibitors of Inflammasome Signaling: IL-1-beta AlphaLISA Primary Screen; THP-1 LPS/ATP IL-1B secretion, AlphaLISA, 16 h; hits give low values; activity change, % at 57.5 µM; 4.7% of 360,000 active; in the data active = activity change below about -50%; inconclusive = mostly about -30% to -49%
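THP-1 cells pretreated 1 hr with compounds (up to 57.5 uM final), then stimulated with LPS (250 ng/mL final) plus ATP (1.25 mM final); secreted IL-1B measured by AlphaLISA after 16 hr, decreased signal indicating inhibition.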
TDP1 block – qHTS Assay for Inhibitors of Tyrosyl-DNA Phosphodiesterase (TDP1) | recombinant TDP1, AlphaScreen DNA substrate cleavage | 0.28% of 350,000 active | Potency, µM (top dose mostly 130 µM), actives largely listed as inhibitors | AID 485290, 2010; also: nearly all actives have a fitted effect of over 40% in size
Target sequence (Q9NUW8 whole entry, looked up): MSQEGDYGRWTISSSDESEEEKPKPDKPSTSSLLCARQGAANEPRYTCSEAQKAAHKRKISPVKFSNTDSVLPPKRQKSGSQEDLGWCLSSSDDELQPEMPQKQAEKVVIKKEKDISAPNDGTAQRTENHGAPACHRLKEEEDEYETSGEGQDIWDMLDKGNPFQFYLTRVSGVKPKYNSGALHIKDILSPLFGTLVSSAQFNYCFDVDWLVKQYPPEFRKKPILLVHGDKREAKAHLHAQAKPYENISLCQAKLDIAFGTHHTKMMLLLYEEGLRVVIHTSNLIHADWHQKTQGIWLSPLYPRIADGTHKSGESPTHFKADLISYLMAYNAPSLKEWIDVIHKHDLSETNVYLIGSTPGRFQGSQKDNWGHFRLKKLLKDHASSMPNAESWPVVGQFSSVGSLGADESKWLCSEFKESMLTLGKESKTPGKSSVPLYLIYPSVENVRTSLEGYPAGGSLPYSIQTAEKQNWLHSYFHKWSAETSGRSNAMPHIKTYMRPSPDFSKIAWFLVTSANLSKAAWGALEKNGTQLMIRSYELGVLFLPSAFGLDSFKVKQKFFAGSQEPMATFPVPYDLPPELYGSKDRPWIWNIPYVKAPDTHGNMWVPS
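AlphaScreen read-out: signal falls as enzyme removes the 3' tyrosine-FITC from a 5'-biotinylated DNA oligo (15 nM, 5 min, RT). Enzyme was E. coli-made recombinant Tdp1 at 1 nM, exposed to compound for 15 min beforehand; beads 10 ug/ml, 10 min.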
CtBP-E1A inh – qHTS Assay for Inhibitors of the CtBP/E1A Interaction; AlphaScreen GST-E1A/His-CtBP binding, 1536-well; hits give low values; activity change, % (concentration not given with the values); CtBP / adenovirus E1A interaction (AlphaScreen); 0.49% of 340,000 active; in the data active = activity change below about -65%; inconclusive = mostly about -30% to -63%
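Protein mix (5X: 125 nM each GST-E1A, His-CtBP) was incubated with pinned compound 2 h at 37 deg C in dark, in 50 mM Tris pH 8.0 buffer with 300 mM NaCl. Glutathione donor and nickel acceptor beads followed; AlphaScreen signal read after 1 h.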
Hits are given with their value; 0 = inactive; ? = inconclusive; - = not tested or not shown; [ ] = another dose, or the depositor's remark. Rows were chosen to be rich in hits. Some 18% of all compounds tested hit in one or more screens of this group. Unless noted, calls follow the shape of the dose curve; as a rule, active = well fitted curve in the direction sought with a large enough effect; inconclusive = small, poorly fitted or top-dose-only effect, or another doubt; inactive = no such curve, though single readings can be large; an effect the other way counts as inactive or inconclusive.

SMILES	Six1-Eya2 inh	DT40 TDP1 no CPT	TDP1 cell CPT	IL-1B inflam inh	TDP1 block	CtBP-E1A inh
CC(=O)c1ccc2c3c(cc(C)c2c1)CCCC3	0	0	0	0	-	0
COC(=O)CC1C(=O)NCCN1C(=O)c1sc2ccccc2c1Cl (configuration not stated)	0	0	0	0	-	-
O=C(NNS(=O)(=O)c1ccccc1Cl)c1nn(-c2ccc(F)cc2)ccc1=O	0	0	0	0	0	0
Cc1[nH]n(-c2ccccc2)c(=O)c1C=Nc1ccc(S(=O)(=O)N=C(N)N)cc1	0	0	0	0	0	-
C[C@H](NC(=O)c1nc[nH]c1C(=O)N[C@@H](CCCCNC(=O)OC(C)(C)C)C(=O)OC(C)(C)C)C(=O)OCc1ccccc1	0	?	?	0	-	0
CCn1c(SCC(=O)NC2CCCCC2)nnc1-c1cccs1	0	0	0	0	0	0
CCCCC(=O)N(C)c1c(CC)nc2c(OCC3CCCCC3)cccn12	0	21µM	?	0	-	0
CC1CCN(C(=O)c2ccc3c(c2NCCO)C(=O)c2ccccc2C3=O)CC1	?	18.4µM	23.1µM	0	0	?
OCc1ccccc1-c1nc(NCc2ccccc2)nc2ccsc12	0	0	?	0	-	0
O=C(c1ccc(NS(=O)(=O)c2ccc3c(c2)OCCO3)cc1)N1CCCCC1	0	20.6µM	?	?	-	0
COc1ccc(NC(=O)[C@H](C)NC(=O)[C@@H]2Cc3ccccc3CN2C(=O)OC(C)(C)C)cc1	0	?	0	0	0	-
O=C(CCS(=O)(=O)c1ccc2c(c1)NC(=O)CO2)NCc1ccccc1	0	0	0	0	0	0
C/C(=N\NC(=O)c1cc2ccccc2cc1O)c1cccs1	0	13µM	0	-50	-	0
CC1(NC(=O)CN2CCN(c3cnn(-c4ccccc4)c(=O)c3Cl)CC2)CCS(=O)(=O)C1 (configuration not stated)	0	0	0	0	0	0
CCOc1ccc(NC(=O)CN2CCN(CC(=O)Nc3ccccc3OCC)CC2)cc1	-	21µM	16µM	-	0	-
O=S(=O)(c1ccc(Cl)cc1)N1CCN(Cc2ccc(O)c3ncccc23)CC1	-92.3	5.8µM	6.51µM	0	0	0
O=C(CCCOc1ccccc1)N1CCN(c2ccc(F)cc2)CC1	0	18.4µM	?	0	0	0
COc1ccc(Cn2nnc(C(=O)Nc3cc(OC)ccc3OC)c2N)cc1	-	?	18µM	-	0	-
COc1ccc(CNC(=O)c2ccc3c(c2)N(Cc2ccccc2F)C(=O)c2ccccc2S3=O)cc1 (configuration not stated)	-	?	0	-	0	-
O=S(=O)(c1ccc(Cl)cc1)N1CCN(c2nc(-c3ccc(F)cc3)nc3cc(Cl)ccc23)CC1	-	-	-	-	0	-
CCCc1nc2c(s1)CCc1onc(-c3cccc([N+](=O)[O-])c3)c1-2	0	0	0	0	0	0
O=C(CSc1ncnc2sc3c(c12)CCC3)NCC1CCCO1 (configuration not stated)	0	0	0	0	0	0
CN(CC(=O)Nc1ccc(F)cc1)C(=O)c1ccccc1Sc1ccccc1C#N	0	?	?	0	0	0
CC(C)C[C@@H](CN1CCC[C@@H]1CN1C(=O)C(=O)NC[C@@H]1Cc1ccccc1)N1C[C@H](Cc2ccccc2)N(CC2CCCCCC2)C(=O)C1=O	0	?	?	0	-	0
C=CCn1c(C)c(/C=C/c2cc[n+](C)cc2)c2ccccc21	0	1.46µM	3.66µM	-90.2	-	0
Cc1ccccc1Cn1cc(NC(=O)c2cc(-c3ccco3)on2)cn1	0	0	?	0	0	-
CSc1ccc(S(=O)(=O)N(CC(=O)NN=C2CCN(C)CC2)c2ccc(C)cc2)cc1	0	0	0	0	0	-
CCOc1cc(C(=O)N2CCN(c3ccc(C(C)=O)cc3)CC2)cc(OCC)c1OCC	0	?	?	0	0	0
O=C1C=CC(=O)c2c(O)c(CO)c(CO)c(O)c21	-70	2.9µM	2.1µM	0	-	0

Bioassay records as filed in PubChem.
